Results taken from PubChem BioAssay (Tox21).
Records with an inconclusive call do not appear. Where a call stands in place of a potency, no number is given. Activity calls are given as the source filed them. Calls follow the shape of the dose curve; as a rule, active = well fitted cell-killing curve with a large enough effect in the repeat runs; inconclusive = weak or mixed curves, or effect the other way; inactive = flat fitted curve, though single readings scatter.

Key:
[1] = cAMP Responsive Elements (CRE) small molecule antagonists, cell-based qHTS assay: qHTS cell viability counter screen (AID 2060913); also: nearly all actives have a fitted effect of over 40% in size
In short: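 CRE-bla HEK293T cells were seeded in assay medium with 10% dialyzed FBS, incubated 18 hrs at 37 C, then exposed to compounds plus 0.25 uM final NKH477 for 3 hrs. Viability was read by CellTiter-Glo luminescence after 30 min, in the same wells.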

[2] = cAMP Responsive Elements (CRE) small molecule agonists, cell-based qHTS assay: qHTS cell viability counter screen (AID 2060914);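 also: viability read after 3 h of compound exposure; nearly all actives have a fitted effect of over 50% in size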
In short: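 Cells are seeded and incubated 18 h, treated with compounds in DMSO for 3 h, read for the bla reporter, then given CellTiter-Glo; luminescence is measured after 30 min at room temperature.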

Row | Compound | Potency [1] | Potency [2]
1 | O=C(O)c1ccc2cc(C(=O)O)ccc2c1 | inactive | inactive
2 | Oc1ccc(OCc2ccccc2)cc1 | inactive | inactive
3 | NC(=O)c1ccccc1 | inactive | inactive
4 | CO[Si](C)(C)OC | inactive | inactive
5 | CCC/C=C/CO | inactive | inactive
6 | Cc1ccc2c(Cl)cc(Cl)c(O)c2n1 | inactive | inactive
7 | CC(C)Cc1ccc(C(C)C(=O)O)cc1 (stereo not drawn) | inactive | inactive
8 | Cn1nnc2c(C(N)=O)ncn2c1=O | inactive | inactive
9 | CC(C)(c1ccc(Oc2ccc(N)cc2)cc1)c1ccc(Oc2ccc(N)cc2)cc1 | inactive | inactive
10 | CCO[Si](CCCSSSSCCC[Si](OCC)(OCC)OCC)(OCC)OCC | inactive | inactive
11 | O=CN1CCOCC1 | inactive | inactive
12 | O=C(CCN1CCN(CCO)CC1)N1c2ccccc2Sc2ccc(C(F)(F)F)cc21 | inactive | inactive
13 | CCN(CC)CCNC(=O)COc1ccc(Cl)cc1 | inactive | inactive
14 | CC(C)(C)c1ccc(-c2ccc(C(C)(C)C)cc2)cc1 | inactive | inactive
15 | CN1C(CSCC(F)(F)F)Nc2cc(Cl)c(S(N)(=O)=O)cc2S1(=O)=O (stereo not drawn) | inactive | inactive
16 | O=C1CC2(CCCC2)CC(=O)N1CCCCN1CCN(c2ncccn2)CC1 | inactive | inactive
17 | O=C(O)CCNC(=O)c1ccccc1 | inactive | inactive
18 | CCNC(=S)NCC | inactive | inactive
19 | CC[C@H]1OC(=O)[C@H](C)[C@@H](O[C@H]2C[C@@](C)(OC)[C@@H](O)[C@H](C)O2)[C@H](C)[C@@H](O[C@@H]2O[C@H](C)C[C@H](N(C)C)[C@H]2O)[C@](C)(O)C[C@@H](C)CN(C)[C@H](C)[C@@H](O)[C@]1(C)O | inactive | inactive
